Pf Dd2 inh: Plasmodium falciparum Dd2 growth inhibition. P. falciparum Dd2 growth, SYBR Green, 72 h. Potency, µM (top dose mostly 28.9 µM), hits mostly inhibitors. 4.3% of 120,000 active; active = well fitted inhibition curve with a large enough effect; also: nearly all actives have a fitted effect of over 65% in size
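Readout: SYBR Green fluorescence, 485 nm excitation, 535 nm emission, after ~16 h lysis at 37C. Before that, Dd2-infected red cells (2.5% hematocrit) grew 72 h with compound, 29 uM top final concentration.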
Numbers stand for hits; [ ] = another dose, or the depositor's remark. The sample as a whole holds a higher share of hits than the screen did.

How did O=C(CCC1CCCC1)NC1CCc2nn(CC3CC3)c(=O)n2CC1 (centres undefined) do in these assays?
Pf Dd2 inh: inactive

Results for Cc1ccc(C(=O)N2CCC(N3C(=O)CCC3C(=O)NCc3ccccc3)CC2)cc1 (centres undefined) ?
Pf Dd2 inh: inactive

What do the screens show for `COCCc1noc(-c2nc(-c3ccccc3)no2)n1`?
Pf Dd2 inh: inactive

What do the screens show for `CSCC(=O)N1C[C@@H]2C[C@H](C1)c1c(-c3ccc(SC)cc3)ccc(=O)n1C2`?
Pf Dd2 inh: inactive

How did CCc1cccc(NC(=O)N2CC(C(=O)N(C)C)C3(CCOCC3)C2)c1 (centres undefined) do in these assays?
Pf Dd2 inh: inactive

Results for O=C1CCCCC(C(=O)NCCCN2CCc3ccccc3C2)N1 (centres undefined) ?
Pf Dd2 inh: inactive

How did COc1ccc(F)c(-c2nc(CN3CCN4C(=O)CNC(=O)C4C3)c(C)o2)c1 (centres undefined) do in these assays?
Pf Dd2 inh: inactive

How did COC(=O)C1=C(C)N(Cc2cccc(Cl)c2)C(=O)CC1c1ccccc1Cl (centres undefined) do in these assays?
Pf Dd2 inh: inactive

What do the screens show for `COC1CCC12CCN(C(=O)c1cnccc1C)CC2` (centres undefined)?
Pf Dd2 inh: inactive

How did O=C(NCCCN1CCc2ccccc2C1)C1CCCCC(=O)N1Cc1ccccc1 (centres undefined) do in these assays?
Pf Dd2 inh: 4µM

How did N#Cc1cccc(CN2CCOC[C@H](O)C2)c1 do in these assays?
Pf Dd2 inh: inactive

How did Cc1noc(-c2nc(-c3ccc(Br)cc3)no2)n1 do in these assays?
Pf Dd2 inh: inactive

How did CN(C)c1cccc(-c2cnc(Nc3ccc4c(c3)OCCO4)c3c2CCO3)c1 do in these assays?
Pf Dd2 inh: inactive

Results for CN1CCN(CC(=O)N2CCCC(c3ccc(Cl)cc3)C2)C1=O (centres undefined) ?
Pf Dd2 inh: inactive

What do the screens show for `CSc1ccc(NC(=O)C2CCN(C(=O)c3ncn4c3COC(c3ccc(F)cc3)C4)CC2)cc1` (centres undefined)?
Pf Dd2 inh: inactive

What do the screens show for `O=C(CC(c1ccccc1)c1ccccc1Cl)N1CCOCC1` (centres undefined)?
Pf Dd2 inh: inactive

What do the screens show for `CC(C)NC(=O)[C@H]1CN2CCC1C[C@@H]2Cn1cc(CN(C)Cc2ccccc2)nn1` (some centres undefined)?
Pf Dd2 inh: inactive

How did Cc1nc(-c2ccc(C(F)(F)F)cc2)cc([C@H]2CN3CC[C@H]2C[C@@H]3CNC(=O)N2CCOCC2)n1 do in these assays?
Pf Dd2 inh: inactive

Results for O=C(O)[C@H](Cn1ccc(=O)[nH]c1=O)NC1CCOCC1 ?
Pf Dd2 inh: inactive

Results for O=C(O)c1cc2c(s1)CCN(C(=O)c1ccc(F)cc1)C2 ?
Pf Dd2 inh: inactive

How did O=C(CCc1cc2n(n1)CCCNC2)Nc1ccc2c(c1)OCCO2 do in these assays?
Pf Dd2 inh: inactive

How did CNC(=O)[C@@H]1C[C@H](Oc2ccccc2)CN1C(=O)c1cccnc1 do in these assays?
Pf Dd2 inh: inactive

How did COc1ccccc1CN1CCC2(CC1)OC(=O)N(Cc1ccccc1F)C2(C)c1ccccc1 (centres undefined) do in these assays?
Pf Dd2 inh: 4µM

How did Cc1ncsc1CN1CCCCCCNC(=O)CC1c1ccccc1 (centres undefined) do in these assays?
Pf Dd2 inh: inactive

Results for COc1cccc(CC(=O)N2CCCN(c3cc(-c4ccccc4)[nH]n3)CC2)c1 ?
Pf Dd2 inh: inactive

What do the screens show for `CN(C)S(=O)(=O)N1CC[C@@H]2C(=O)NCCCCCCN(Cc3ccncc3)[C@@H]2C1`?
Pf Dd2 inh: inactive

How did COc1ccc(-c2cc3nc4c(c(=O)n3[nH]2)CN(C(=O)CCc2ccccc2)CC4)cc1 do in these assays?
Pf Dd2 inh: inactive[5.79 µM]

How did CC(=O)N1CCC(n2nccc2NC(=O)Nc2ccccc2C)CC1 do in these assays?
Pf Dd2 inh: inactive

How did C=CCc1cc(-c2c(-c3ccccc3)ncn2CCOCCO)cc(OC)c1O do in these assays?
Pf Dd2 inh: 6.3µM

Results for Cc1ccc(CN2CCCN(S(C)(=O)=O)C(c3ccccc3)CC(=O)NCC2)o1 (centres undefined) ?
Pf Dd2 inh: inactive

How did CC(=O)Nc1ccc(-c2ccc(=O)n3c2[C@@H]2C[C@@H](CN(S(=O)(=O)c4cccs4)C2)C3)cc1 do in these assays?
Pf Dd2 inh: inactive

Results for O=S1(=O)NC2(CCN(CCc3ccccc3)C2)COc2ncccc21 (centres undefined) ?
Pf Dd2 inh: inactive

Results for COc1ccc(NC(=O)c2cc(C3CC3)nc3c2c(C)nn3-c2ccccc2)cc1 ?
Pf Dd2 inh: inactive

What do the screens show for `COC(=O)c1ccccc1NC(=O)CN1C(=O)NC2(CCC(C)CC2)C1=O` (centres undefined)?
Pf Dd2 inh: inactive

What do the screens show for `COc1ccc2[nH]cc(CCNC(=O)CCC[C@H]3NC[C@@H]4C[C@H]3CN(Cc3ccccc3)C4)c2c1`?
Pf Dd2 inh: 10µM

How did COCCNC(=O)C[C@@H]1C[C@H]2O[C@H](CNCc3ncccc3C)[C@@H](O)[C@H]2O1 do in these assays?
Pf Dd2 inh: inactive

Results for O=S(=O)(c1cccs1)N1C[C@@H](c2ccc(F)cc2)[C@@H]2[C@H]1C1CCN2CC1 ?
Pf Dd2 inh: 5.6µM

Compound activity (PubChem BioAssay)
